Our source for the Potency values is PubChem BioAssay (NCATS).

The target of test [1] is Calcium and integrin-binding protein 1 (Homo sapiens) (UniProt Q99828). The test is described as follows: Primary qHTS for Identification of Calcium Integrin Binding Protein 1 (CIB1) Competitor (AID 1508620).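 Note: GST tagged CIB1 binding a fluorescein labelled alphaIIb integrin peptide tracer; top concentration of the series differs between compounds.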 The procedure, abridged:
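Fluorescence polarization competition: CIB1-GST (1 uM final) preincubated with compound 15 min at room temperature, then FITC-labeled alphaIIb peptide (100 nM final) added for another 15 min. Polarization read at Ex 480/Em 540.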

A short description of test [2]: Primary qHTS for small molecule stabilizers of the endoplasmic reticulum resident proteome: Secreted ER Calcium Modulated Protein (SERCaMP) assay (AID 1508630). The procedure, abridged:
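The SH-SY5Y reporter protocol was run at 3 concentrations up to 38.3 uM (primary) or 11 concentrations (follow-up): 16 h compound, 100 nM thapsigargin for 4 h, then extracellular luciferase luminescence.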

Records with an inconclusive call do not appear. A call without a number means that no potency is given here. Activity calls are given as the source filed them. Calls come from the whole dose curve; as a rule, active = well fitted curve in the direction sought with a large enough effect; inconclusive = small, poorly fitted or top-dose-only effect, or another doubt; inactive = no such curve, though single readings can be large; an effect the other way counts as inactive or inconclusive.

Chain of Calcium and integrin-binding protein 1 (Homo sapiens) (Q99828 whole entry, looked up): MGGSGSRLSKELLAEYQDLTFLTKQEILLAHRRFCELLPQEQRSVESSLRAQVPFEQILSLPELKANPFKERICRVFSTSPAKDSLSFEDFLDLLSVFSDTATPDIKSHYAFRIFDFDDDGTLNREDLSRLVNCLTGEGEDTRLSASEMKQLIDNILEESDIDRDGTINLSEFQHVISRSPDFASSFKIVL

As to `Cc1cc(-c2ncc(CC(=O)Nc3ccc(-c4cnccn4)cn3)cc2C)ccn1`, the Potency result in test [1] and in test [2] was “inactive” throughout.

For `CC(C)(OCc1nn(Cc2ccccc2)c2ccccc12)C(=O)O`, the Potency result in test [1] and in test [2] was “inactive” throughout.

As for `CC[C@H](C)n1cc(C)c2c(C(=O)NCc3c(C)cc(C)[nH]c3=O)cc(-c3ccc(N4CCNCC4)nc3)cc21`, the Potency entry in test [1] and in test [2] was “inactive” in each case.

Turning to `O=c1[nH]c(=O)n([C@H]2C[C@@H](O)[C@@H](CO)O2)cc1C(F)(F)F`, the Potency result in test [1] and in test [2] was “inactive” each time.

In the case of `NC(=O)c1nnn(Cc2cc(Cl)c(C(=O)c3ccc(Cl)cc3)c(Cl)c2)c1N`, the Potency result in test [1] and in test [2] was “inactive” throughout.

Regarding `COc1cc2ncn(-c3cc(OCc4ccccc4S(C)(=O)=O)c(C#N)s3)c2cc1OC`, the Potency entry in test [1] and in test [2] was “inactive” in each case.

Take `OC(c1cc(C(F)(F)F)nc2c(C(F)(F)F)cccc12)C1CCCCN1` (configuration not stated): the Potency entry in test [1] and in test [2] was “inactive” in each case.

As for `CC(=O)O[C@]1(C(C)=O)CC[C@H]2[C@@H]3C=C(Cl)C4=CC(=O)[C@@H]5C[C@H]5[C@]4(C)[C@@H]3CC[C@@]21C`, the Potency result in test [1] and in test [2] was “inactive” each time.

Take `CN(C)c1ccc(-c2nc3ncc(Cl)c(N4CCN(CC(=O)Nc5nccs5)CC4)c3[nH]2)cc1`: the Potency entry in test [1] and in test [2] was “inactive” each time.

On to `Cc1nc(NC(=O)N2CCC[C@@H]2C(N)=O)sc1-c1csc(C(C)(C)C)n1`, for which the Potency entry in test [1] and in test [2] was “inactive” throughout.

Turning to `CC(=O)Nc1cccc(-n2c(=O)n(C3CC3)c(=O)c3c(Nc4ccc(I)cc4F)n(C)c(=O)c(C)c32)c1`, the Potency entry in test [1] and in test [2] was “inactive” throughout.

With `CC1CNc2c(cccc2S(=O)(=O)N[C@@H](CCCN=C(N)N)C(=O)N2CC[C@@H](C)C[C@@H]2C(=O)O)C1` (some centres not stated), the Potency entry in test [1] and in test [2] was “inactive” throughout.

For the molecule `OCCn1cc(-c2ccc3c(c2)CCC3=NO)c(-c2ccncc2)n1`, the Potency result in test [1] and in test [2] was “inactive” each time.

As for `CN1CCN2c3ncccc3Cc3ccccc3C2C1` (configuration not stated), the Potency entry in test [1] and in test [2] was “inactive” each time.

Take `Cc1cn([C@@H]2C[C@@H](O)[C@H](CO)O2)c(=O)[nH]c1=O`: the Potency entry in test [1] and in test [2] was “inactive” each time.

In the case of `CC1CCN(c2cc(N3CCN(C)CC3)ccc2NC(=O)c2cc(C#N)c[nH]2)CC1`, the Potency entry in test [1] and in test [2] was “inactive” each time.

On to `C[C@]12CC[C@@H]3c4ccc(O)cc4CC[C@H]3[C@H]1[C@@H](O)[C@@H](O)[C@H]2O`, for which the Potency result in test [1] and in test [2] was “inactive” in each case.

Turning to `Cc1cccc(Nc2nc(N[C@@H]3CCCC[C@H]3N)ncc2C(N)=O)c1`, the Potency result in test [1] and in test [2] was “inactive” throughout.

Consider `CCc1cccc(CC)c1NC(=O)N1Cc2[nH]nc(NC(=O)c3ccc(N4CCN(C)CC4)cc3)c2C1`, for which the Potency result in test [1] and in test [2] was “inactive” each time.

For the molecule `Cc1ccc2c(c1)c1c(n2CCc2ccc(C)nc2)CCN(C)C1`, the Potency entry in test [1] and in test [2] was “inactive” throughout.

For the molecule `Oc1ccc(C=Cc2cc(O)cc(O)c2)cc1`, the Potency entry in test [1] and in test [2] was “inactive” throughout.

On to `CCOC(=O)N1c2ccc(C(F)(F)F)cc2[C@@H](N(Cc2cc(C(F)(F)F)cc(C(F)(F)F)c2)C(=O)OC)C[C@H]1CC`, for which the Potency entry in test [1] and in test [2] was “inactive” throughout.

Consider `O=C(c1ccc(F)c(F)c1Nc1ccc(I)cc1F)N1CC(O)([C@H]2CCCCN2)C1`, for which the Potency entry in test [1] and in test [2] was “inactive” each time.

Turning to `C[C@H]1[C@H](O)O[C@@H]2O[C@@]3(C)CC[C@@H]4[C@H](C)CC[C@@H]1[C@@]24OO3`, the Potency result in test [1] and in test [2] was “inactive” throughout.

For `CCN(CC)CCCCNc1nc2cc(Cl)c(Cl)cc2nc1-c1ccc(-c2cccs2)s1`, the Potency entry in test [1] and in test [2] was “inactive” throughout.

In the case of `CC(C)CNc1ccnc(NCc2csc(-c3ccccc3)n2)n1`, the Potency result in test [1] and in test [2] was “inactive” in each case.

With `CN(C)c1nc(Cc2ccc(NC(=O)c3ccc(C(F)(F)F)cc3)cc2)nc(N(C)C)c1CC(=O)O`, the Potency result in test [1] and in test [2] was “inactive” throughout.

Turning to `FC(F)(F)c1ccc(C=Cc2nc(COc3ccc(CCCCn4ccnn4)cc3)co2)cc1`, the Potency entry in test [1] and in test [2] was “inactive” each time.

On to `C[C@]12C=CC(=O)C=C1CC[C@@H]1[C@@H]2[C@@H](O)C[C@@]2(C)[C@@H]1CC[C@]2(O)C(=O)CO`, for which the Potency result in test [1] and in test [2] was “inactive” throughout.

In the case of `Cc1cnc(CNC(=O)c2c(=O)c3ccc(N4CCCN(C)CC4)nc3n3c2sc2ccccc23)cn1`, the Potency entry in test [1] and in test [2] was “inactive” each time.

As for `C=C1c2cccc(O)c2C(O)=C2C(=O)[C@@]3(O)C(O)=C(C(N)=O)C(=O)[C@@H](N(C)C)[C@@H]3[C@@H](O)[C@H]12`, the Potency result in test [1] and in test [2] was “inactive” throughout.

`CCCCOCCOc1nc(-c2ccc(C(=O)O)c(F)c2)sc1C`: the Potency entry in test [1] and in test [2] was “inactive” each time.

For `CN[C@@H](C)[C@H]1[C@H](O)C[C@@]2(C)[C@@H]3CC[C@H]4C(C)(C)[C@@H](NC)CC[C@@]45C[C@@]35CC[C@]12C`, the Potency entry in test [1] and in test [2] was “inactive” in each case.

`CC(C)C[C@@H](C(=O)N[C@H](C(=O)OC1CCCC1)c1ccccc1)[C@H](O)C(=O)NO`: the Potency result in test [1] and in test [2] was “inactive” each time.

As for `CS(=O)(=O)c1ccc(C2=C(c3ccccc3)C(=O)OC2)cc1`, the Potency result in test [1] and in test [2] was “inactive” in each case.

Regarding `O=c1[nH]nc(OCCCc2ccc(Cl)cc2)c(NCc2cccnc2)c1Br`, the Potency result in test [1] and in test [2] was “inactive” each time.
